The whole screen tested about 69,000 compounds, of which about 8,600 (12%) showed an effect of 50% or more. The sample holds strong results, similar compounds and a random draw of the others, so the mix is not that of the screen.
test system: Plasmodium berghei; assay: Screen against P. berghei liver stage (PbLuc), transformed with Luciferase, at 10uM; assay type: functional, HepG2; conditions: tested at 10 uM

SMILES | INHIBITION [%]
Cc1ccccc1CN1CCN(c2ncnc3c2NC(=O)CN3)CC1 | -4.76
CC(C)NC(=O)N1CCOC2(CCCN(c3ncccc3F)C2)C1 (stereo not given) | 2.58
Cc1noc(-c2cccnc2N(C)Cc2ccc([S+](C)[O-])cc2)n1 (stereo not given) | 79.9
Cc1cccc(Cn2c(=O)[nH]c3csnc3c2=O)c1 | 12.8
COC(=O)[C@@H]1Cc2[nH]cnc2CN1Cc1cc2ccccc2o1 | 56.8
Cc1nc(CN(C)C2CCN(CCCOc3ccc(F)cc3)C2)no1 (stereo not given) | -0.219
Cc1nc2c(N3CCC(O)(Cn4ccnc4)CC3)ncnc2o1 | 29.7
CC(C)(C)NC(=O)c1nn(C2CCS(=O)(=O)C2)c2c1CCCC2 (stereo not given) | 28.4
CCn1nc(CNC(=O)C2CC(=O)N(C3CCCC3)C2)c2ccccc21 (stereo not given) | 30.1
O=C([C@@H]1C[C@@H]2CCN(C3CCOCC3)C[C@H]2O1)N1CCCC1 | -9.26
O=C(c1ccc2ncsc2c1)N1CCC(C(=O)O)(n2cccn2)CC1 | -0.529
O=C([C@H]1C[C@H]2OCC[C@H]2N(C(=O)C2CCOCC2)C1)N1CCCCO1 | 28.3
Fc1cccc(C(NCc2ncc[nH]2)c2ccccn2)c1 (stereo not given) | -13.2
Cc1nc(Nc2ccccn2)cc(N2CCN(S(C)(=O)=O)CC2)n1 | 53.2
COc1ccc2cc(C(=O)NCCc3nc(C)no3)[nH]c2c1 | -1.79
O=C1N(Cc2cccc(F)c2)CCC12CCCN(c1ncc(F)cn1)C2 (stereo not given) | 8.66
Cc1nnc(N2C[C@H](OCc3ccncc3)[C@H]3OCCC[C@H]32)s1 | 19.5
COc1ccc(CC(=O)NCCCc2nnc3nc(C)cc(C)n23)cc1 | 52.7
COCc1nc(C2CCN(Cc3nccn3C)CC2)no1 | -11.7
Cc1ccc(C)c(NC(=O)Cn2cc(I)cn2)c1 | 49.1
COc1ccc(CN2CC[C@H]3[C@H]2CCN3C(=O)c2cnn(C)c2)cc1 | 39.8
CCCC(=O)N1CCCCC1c1nc(N(C)C)ncc1-c1cc(C)no1 (stereo not given) | 23.1
CN(C)S(=O)(=O)c1csc(C(=O)N2CCSCC2)c1 | 65.6
O=C(c1ccc[nH]1)N1CCC2(CCCN2Cc2cccnc2)CC1 | 4.02

SMILES | INHIBITION [%]
CN1CC(Oc2ccccc2)=NC(SCC(=O)c2ccccc2)=N1 | 1.98
Cc1c(Br)cccc1C(=O)NCCC1CCCNC1 (stereo not given) | 28.6
Cc1cc(C)n(-c2ccc(CNCc3ccc(F)cc3F)cn2)n1 | 37.55
CN(CC1(C)COC1)C(=O)c1cc(-c2ccnn2C)nc2ccccc12 | 1.9
COCC1CN(C(=O)Cc2cccs2)Cc2nnn(C)c21 (stereo not given) | 26.3
COCCN1CCN(C(C)c2nc(C3CC3)no2)CC1 (stereo not given) | 28.6
CN1C(=O)C2(CCN(C(=O)c3ccccc3)CC2)c2cccc(F)c21 | 43.8
O=C(NC1CC1)[C@@H]1CCO[C@@H]2CCN(CC3CCC3)C[C@H]21 | 61.1
COCC1COCCC12CCN(S(=O)(=O)c1cccnc1)CC2 (stereo not given) | 36.5
COCCNc1nc(C)nc2c1CCN(CC1CCC(N)CC1)CC2 (stereo not given) | 26.6
CC1CCCCN1C(=O)Cn1cnc(C#N)n1 (stereo not given) | 69.3
Cc1cc(-c2nccs2)nc(C2CCN(Cc3ccc(F)cc3)CC2)n1 | 52.7
CCOCC1CCN(C(=O)C(c2ccc(F)cc2)N(C)C)CC1 (stereo not given) | 17.5
C1CCC(CN2Cc3nnn(CC4CC4)c3C(COCC3CC3)C2)C1 (stereo not given) | 63.3
CC(NC(=O)NCCCN1CCCC1)c1nncn1C (stereo not given) | 0.914
CN(C)CCNC(=O)c1nc2c(o1)CN(C(=O)c1cccnc1)C2 | -75.3
CN(Cc1cccnc1)C1CC2(CCN(C(=O)c3cnccn3)CC2)C1 | 21.7
C[C@@H]1CN(CC(C)(C)N2CCCCC2)C[C@@]1(O)C1CC1 | 31.7
O=C1CN(C(=O)C2CCCCC2)CC(O)CN1Cc1ccc(Cl)cc1 (stereo not given) | -0.473
Cc1nccnc1CCC1COCCN1C(=O)CCc1c(C)noc1C (stereo not given) | 9.05
CC1(C)CN(C(=O)c2ncc(F)cc2F)CCC1(O)CN1CCOCC1 (stereo not given) | 76.3
CCc1nccn1CC(=O)N1C[C@@H]2CC[C@H]1CN(C(=O)N(C)C)C2 | -19.7
O=S(=O)(CC1CCCCO1)Nc1cc(F)ccc1-n1cccn1 (stereo not given) | 25.7
CC(=O)NCC(=O)N1C[C@@H](C)[C@@]2(CCN(c3ccsc3)C2=O)C1 | 15.9

SMILES | INHIBITION [%]
Cc1ccc(S(=O)(=O)CCC(=O)NCc2nnc3n2CCC3)cc1 | -2.34
COc1cc2c(cc1CN1CCc3sccc3C1C)OCO2 (stereo not given) | 26.7
CN1CC(C(=O)NCCOc2ccc3c(c2)OCO3)CC1=O (stereo not given) | 16.9
O=C(Nc1ccc(I)cc1C(=O)NCCN1CCOCC1)c1cccs1 | 25.4
CSCc1nc(CCNC(=O)C2CCCN(C(C)=O)C2)cs1 (stereo not given) | -90.8
Cc1c(NCC(C)(C)C)cccc1C(=O)NCc1ncnn1C | -30.1
Fc1ccc(C2CCCCN2Cc2cc(-c3ccccn3)no2)cc1 (stereo not given) | 51.8
O=C(COC[C@H]1CC[C@H]2[C@H](CCN2c2ccccn2)O1)N1CCCC1 | -37.4
CC(NS(N)(=O)=O)c1ccc(OCc2ccc(F)cc2)cc1 (stereo not given) | 14.6
CCn1ncc2c1C(COCC1CC1)N(Cc1c(C)noc1C)CC2 (stereo not given) | 47.5
Cc1ncc(Cl)c(C(=O)N2CCCC(n3nc(C)nc3C)C2)n1 (stereo not given) | 17.265
OCC(O)CSCc1ccc(Cl)cc1Cl (stereo not given) | 53.9
Cc1ccc(C2CCCN2CC(=O)N(CCC#N)c2ccccc2)cc1 (stereo not given) | 62.8
O=C(NC1CC1)C1CCCN(c2cc(-n3cncn3)ncn2)C1 (stereo not given) | 40.4
CCOCC1CN(c2ccc(C)nn2)Cc2nn(CC)cc21 (stereo not given) | 63.5
O=C(NCCCn1ccnc1)N1CCN(c2cccs2)CC1 | 12.2
Cc1nc(C2CCCN(C(=O)CO)C2)cc(N2CCOCC2)n1 (stereo not given) | -1.53
Cc1cnn(CCNCc2nc(-c3ccsc3)oc2C)c1 | 47.4
COCc1cccc(S(=O)(=O)Nc2ncc(C)s2)c1 | 14.2
CCOc1cc(Cl)c(CN2CCC3(CCCNC3=O)C2)cc1OC (stereo not given) | 9.41
CCc1cc(N2CCC(N[C@@H]3CS(=O)(=O)C[C@H]3O)CC2)nc(N(C)C)n1 | 35.3
COCCCNC(=O)Cc1cc(-c2ccc3c(c2)OCO3)on1 | 65.7

— ChEMBL document CHEMBL4513216, “Probing the Open Global Health Chemical Diversity Library for Multistage-Active Starting Points for Next-Generation Antimalarials” (ACS Infect Dis, 2020)
